From publication PMC4336329 (PLoS ONE, 2015) come the findings set out here.

Screen size: about 310,000 compounds; about 14,000 (4.5%) showed an effect of 50% or more. The effect is printed as a negative number. The list comes from a sample in which strong results are over-represented; it also holds similar structures and randomly drawn compounds.
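Further: peak tail current of the secondary pulse compared with the same well before compound.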

For the experiment, the target named is human ether-à-go-go-related gene (hERG) potassium channel (human, UniProt Q12809). Nature of the experiment: primary screen, population patch clamp on CHO cells stably expressing hERG; higher = less effect of the substance.
Sequence of human ether-à-go-go-related gene (hERG) potassium channel (Q12809 whole entry, looked up): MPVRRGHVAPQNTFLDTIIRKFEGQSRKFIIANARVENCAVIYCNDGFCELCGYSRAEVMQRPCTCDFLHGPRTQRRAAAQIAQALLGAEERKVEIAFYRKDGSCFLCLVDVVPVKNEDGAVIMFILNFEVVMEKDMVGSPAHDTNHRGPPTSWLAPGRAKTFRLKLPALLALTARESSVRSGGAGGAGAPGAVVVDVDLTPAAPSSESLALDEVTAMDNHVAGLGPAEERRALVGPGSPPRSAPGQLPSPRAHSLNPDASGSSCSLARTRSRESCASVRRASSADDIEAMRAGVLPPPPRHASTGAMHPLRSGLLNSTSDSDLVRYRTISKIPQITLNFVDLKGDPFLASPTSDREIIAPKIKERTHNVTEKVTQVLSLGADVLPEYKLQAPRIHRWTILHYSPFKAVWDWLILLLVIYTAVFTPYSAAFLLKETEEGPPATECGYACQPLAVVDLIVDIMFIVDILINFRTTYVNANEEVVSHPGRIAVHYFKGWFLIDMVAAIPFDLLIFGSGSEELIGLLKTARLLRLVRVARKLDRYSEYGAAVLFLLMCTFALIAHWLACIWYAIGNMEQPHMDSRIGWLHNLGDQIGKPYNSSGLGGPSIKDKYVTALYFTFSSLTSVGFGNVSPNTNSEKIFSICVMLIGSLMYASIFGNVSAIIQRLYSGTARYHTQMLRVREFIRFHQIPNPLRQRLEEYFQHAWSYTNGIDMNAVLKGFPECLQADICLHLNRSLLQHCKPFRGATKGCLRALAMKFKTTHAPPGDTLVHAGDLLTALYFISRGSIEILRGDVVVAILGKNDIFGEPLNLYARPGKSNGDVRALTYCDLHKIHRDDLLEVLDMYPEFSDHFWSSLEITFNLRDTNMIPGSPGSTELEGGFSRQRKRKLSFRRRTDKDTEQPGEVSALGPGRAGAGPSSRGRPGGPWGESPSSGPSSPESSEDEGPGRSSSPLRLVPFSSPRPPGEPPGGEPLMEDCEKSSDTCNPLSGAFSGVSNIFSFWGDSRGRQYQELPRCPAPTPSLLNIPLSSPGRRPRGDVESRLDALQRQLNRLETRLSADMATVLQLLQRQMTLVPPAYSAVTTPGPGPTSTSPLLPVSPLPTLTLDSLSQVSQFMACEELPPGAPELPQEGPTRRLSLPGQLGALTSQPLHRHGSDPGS
As to `Cc1ccc(NC(=O)C(C)Sc2nnc(C)n2C2CC2)cc1S(=O)(=O)N1CCOCC1` (stereo not shown), the “hERG current change (%, negative = inhibition) at 10uM” value is given as -13.9%.
To `O=C(COc1ccc(C(=O)NCCc2ccccc2)cc1)Nc1ccccc1` belongs 7.64%; to `Cc1cc(C)nc(NS(=O)(=O)c2cccs2)c1`, 3.36%; to `CCOC(=O)CSc1nc(N)cc(=O)[nH]1`, 7.78%.
For `O=C(O)c1ccc(/C=C/c2nc3ccccc3c(=O)[nH]2)cc1` the value was 17.5%; for `C/C(=N\NC(=O)c1ccc(F)cc1)c1cccc(NC(=O)c2cccc(F)c2)c1`, 21.3%; for `Cn1c(-c2ccccc2)cnc1SCc1nc2ccccc2c(=O)[nH]1`, -59.9%.
For `COc1cc(OC)cc(OC(=O)C2CCN(C(=O)c3ccc(Cl)cc3)CC2)c1` the value was -33.9%; for `CCCCCCSc1nsc(N)n1`, -10.8%.
In the case of `O=C(NCC(c1ccco1)N1CCCC1)c1ccc(Cl)c(S(=O)(=O)N2CCc3ccccc32)c1` (stereo not shown), the “hERG current change (%, negative = inhibition) at 10uM” value is -51%.
On to `CCOC(=O)C1(Cc2ccc(Cl)cc2)CCN(Cc2cn(CC)nc2C)CC1`, for which the “hERG current change (%, negative = inhibition) at 10uM” value is on record as -67.7%.
For `COc1ccc(-c2nc(CN3CCN(Cc4ccccc4)CC3)c(C)o2)cc1` the value was -42.2%; for `COc1ccc(-c2nc3c(=O)n(C)c(=O)[nH]c3n2CCc2ccccc2)cc1`, 22.1%; for `CCOC(=O)c1c(NC(=O)COC(=O)CCOc2ccccc2C)sc(C(=O)NC)c1C`, 20.1%.
As for `COc1ccc2c(c1)[nH]c1c(=O)n(CCN3CCCC3)cnc12`, the “hERG current change (%, negative = inhibition) at 10uM” value is reported as -46.3%.
For `O=C(OCC(=O)N1CCN(C(=O)c2ccco2)CC1)c1cc(-c2ccc(Cl)c(Cl)c2Cl)nc2ccccc12` the value was 2.88%; for `Cc1cc(C(=O)NNC(=O)c2ccc(Cl)cc2)c2ccccc2n1`, 0.225%.
To `O=C(O)c1ccc(NC(=O)c2ccccc2NC(=O)c2cccc(F)c2)cc1` belongs 20.2%; to `CCC(C)CCN1C(N(C)C)=NC[C@@H]1CC(C)C` (stereo partly shown), -11%; to `CCOC(=O)c1nn(-c2ccccc2)c2nnc(Cc3ccc(Cl)cc3)c(=O)n12`, 3.57%.
To `CC1CN(CCCOc2ccc([N+](=O)[O-])cc2)CC(C)O1.O=C(O)C(=O)O` (stereo not shown) belongs -71.6%.
On to `O=C(N/N=C/c1ccco1)c1cc(-c2cccs2)[nH]n1`, for which the “hERG current change (%, negative = inhibition) at 10uM” value is recorded as 1.93%.
To `O=C(c1cc(=O)c2ccccc2o1)N1CCN(c2cccc(Cl)c2)CC1` belongs -56.4%; to `CCOC(=O)C1CCN(C(=O)CN(c2ccc(OC)c(OC)c2)S(=O)(=O)c2ccccc2)CC1`, -14.7%; to `Cc1cccn2c(=O)c3cc(C(=O)N4COCC4(C)C)sc3nc12`, 0.269%.
To `O=C(Cc1ccccc1)Nc1nnc(-c2cccc([N+](=O)[O-])c2)s1` belongs 5.44%.
To `CC(=O)N1CCc2cc(S(=O)(=O)NC(CC(C)C)C(=O)N3CCn4c3nc3ccccc34)ccc21` (stereo not shown) belongs -60%.
Regarding `Cc1ccc(S(=O)(=O)NNC(=O)C2CCN(Cc3ccccc3)CC2)cc1`, the “hERG current change (%, negative = inhibition) at 10uM” value is reported as -15.4%.
Turning to `CCCNC(=O)N1CCC(C(=O)c2cccc(F)c2)CC1`, the “hERG current change (%, negative = inhibition) at 10uM” value is on record as -10.9%.
For the molecule `O=C(C1CCN(c2ncnc3c2sc2cccc(F)c23)CC1)N1CCCC1`, the “hERG current change (%, negative = inhibition) at 10uM” value is -19.7%.
On to `CCCc1cc(=O)[nH]c(Nc2ccc(Cl)cc2)n1`, for which the “hERG current change (%, negative = inhibition) at 10uM” value worked out at 6.28%.
For `O=C(c1cn(-c2ccccc2)nc1-c1ccc(F)cc1)N1CCCCC1`, the “hERG current change (%, negative = inhibition) at 10uM” value is given as -10.6%.
For `CC(C)COP(=O)(c1ccc(N(C)C)cc1)C(O)c1ccc(Br)cc1` (stereo not shown) the value was 8.63%; for `C=CCOc1nc2c(c(=O)n(C)c(=O)n2C)n1Cc1ccccc1Cl`, -6.73%.
For `Cc1cc(N2CCN(C(=O)Nc3ccccc3C#N)CC2)c2ccccc2n1` the value was -72.9%; for `COc1ccc(NC(=O)C(CC(=O)O)Cc2ccc(Cl)cc2)cc1` (stereo not shown), 11.9%.
`COC(=O)c1cc(NC(=O)c2cccs2)ccc1N1CCOCC1`: the “hERG current change (%, negative = inhibition) at 10uM” value is reported as -1.74%.
Take `CCCCC(=O)N1CCN(c2ccc(OC)cc2[N+](=O)[O-])CC1`: the “hERG current change (%, negative = inhibition) at 10uM” value is listed as -64.5%.
`CCOc1ccc(Nc2c3c(nc4ncnn24)CC(C)CC3)cc1` (stereo not shown): the “hERG current change (%, negative = inhibition) at 10uM” value is given as -53.9%.
To `O=C(Nc1cccc2cccnc12)c1ccc(Br)cc1Br` belongs 21.6%; to `CCN(CC)CCNC(=O)c1cn(C)c2ccc(S(=O)(=O)N(C)C3CCCCC3)cc2c1=O`, -42.8%; to `COc1ccccc1C(=O)N1CCN(CCNC(=O)C(=O)Nc2ccc(Br)c(C)c2)CC1`, -48.8%.
In the case of `CCOc1ccc(N2C(=O)CC(N3CCN(C(=O)c4ccco4)CC3)C2=O)cc1` (stereo not shown), the “hERG current change (%, negative = inhibition) at 10uM” value was -9.91%.
Consider `Cc1nnc(SCC(=O)Nc2ccc(N3CCOCC3)cc2)n1-c1ccccc1`, for which the “hERG current change (%, negative = inhibition) at 10uM” value turned out to be -14.5%.
Regarding `COc1ccc(C(=O)NC2CC3CCCC(C2)N3Cc2ccccc2)cc1OC` (stereo not shown), the “hERG current change (%, negative = inhibition) at 10uM” value is given as -23.6%.
To `CN(C)CCCNC(=O)c1ccc(-c2ccccc2)cc1` belongs -36.7%; to `CCOc1ccc(/C=N/NC(=O)c2[nH]c3ccc(C)cc3c2C)cc1`, 12.4%; to `Cc1sc2ncnc(SCC(=O)Nc3ccc(CN4CCCC4)cc3)c2c1C`, -72.6%.
Turning to `CC1=C(C(N)=O)C(c2ccccc2F)n2nc(CCCO)nc2N1` (stereo not shown), the “hERG current change (%, negative = inhibition) at 10uM” value is 20.3%.
For `CCC(C(=O)Nc1ccc([N+](=O)[O-])cn1)c1ccccc1` (stereo not shown) the value was -67.4%; for `Cc1ccc(S(=O)(=O)N(C)Cc2nc(-c3ccncc3)no2)cc1`, -19.5%; for `O=C1C2C(c3ccccc3)CC=CC2[C@H](c2ccc(C(F)(F)F)cc2)N1Cc1ccccc1` (stereo partly shown), -2.51%.
On to `CC(C)COc1ccc(C(=O)Nc2ccc(N3CCOCC3)cc2N2CCOCC2)cc1`, for which the “hERG current change (%, negative = inhibition) at 10uM” value was 1.07%.
For the molecule `Cc1c[nH]c2cccc(OCC(CNC(C)(C)C)OC(=O)c3ccccc3)c12.Cl` (stereo not shown), the “hERG current change (%, negative = inhibition) at 10uM” value is on record as 1.02%.
For `CN1C2CCC1CC(OC(c1ccccc1)c1ccccc1N)C2` (stereo not shown) the value was -68.5%.
For `COc1ccc(N2CCN(Cc3cc(=O)oc4cc(C)c(Cl)cc34)CC2)cc1`, the “hERG current change (%, negative = inhibition) at 10uM” value stood at 8.44%.
To `O=c1ccc2ccccc2n1Cc1cccc(F)c1` belongs 9.61%.
Turning to `CC(=O)Nc1ccc(Sc2ncccc2C(=O)Nc2cc(Cl)cc(Cl)c2)cn1`, the “hERG current change (%, negative = inhibition) at 10uM” value is 26.7%.
To `CCC(=O)Nc1nc2ccccc2n1CCN1CCOCC1` belongs 16.2%; to `CN1CCN(/N=C/c2c(O)n(CCC3=CCCCC3)c(=S)[nH]c2=O)CC1`, -64.9%; to `Cc1ccc(-c2nc3c(c(SCC(=O)N4CCOCC4)n2)COC(C)(C)C3)cc1`, 3.09%.
For `CN(CCOc1ccccc1)C(=S)Nc1ccc(OC(F)F)cc1` the value was -55.2%; for `CCN(CC)C(=O)CSc1nnc(CNc2ccc(F)cc2)o1`, 1.13%; for `Cc1cccc2sc(N(CCCN(C)C)C(=O)c3nc4ccccc4s3)nc12.Cl`, 4.2%.
With `Cc1ccccc1NC(=O)NC1CCS(=O)(=O)C1` (stereo not shown), the “hERG current change (%, negative = inhibition) at 10uM” value is recorded as 16.6%.
For the molecule `Cc1ccc2cc3c(nc2c1)N(c1ccccc1)CC3`, the “hERG current change (%, negative = inhibition) at 10uM” value was 2.24%.
`COc1cc(OC)c2nc(C)c3c(c2c1)N(c1ccc(O)cc1)CC3`: the “hERG current change (%, negative = inhibition) at 10uM” value is -72.1%.
To `O=C(COc1ccccc1)NCCSCc1ccc(Cl)cc1` belongs -12.6%; to `CCN(CC)CCNC(=O)c1cc2cc3ccc(OC)cc3nc2o1`, -18%.
To `CCn1cc(C(=O)O)c(=O)c2cnc(N3CCN(C(=S)Nc4ccccc4C(F)(F)F)CC3)nc21` belongs 6.26%; to `CC1(C)Cc2c(cnn2-c2cccc(F)c2)C(NC(=O)c2ccc(=O)[nH]n2)C1` (stereo not shown), -70.2%; to `CC(C(=O)Nc1ccccc1Br)c1ccc([N+](=O)[O-])cc1` (stereo not shown), -35.5%.
To `Cc1cc(-c2ccc(C)c(S(=O)(=O)NCCN3CCC(C)CC3)c2)on1` belongs -12.8%; to `CCc1noc(C)c1C(=O)OC(C)C(=O)NCc1ccc(OC)cc1` (stereo not shown), -15.3%.
Turning to `N#Cc1ccccc1S(=O)(=O)N1CCC(C(=O)NCc2ccccc2CN2CCCC2)CC1`, the “hERG current change (%, negative = inhibition) at 10uM” value is given as -69.1%.
To `CC(OC(=O)c1ccccc1C(=O)N(C)c1ccccc1)C(=O)Nc1ccc(C(N)=O)cc1` (stereo not shown) belongs -4.36%; to `CCN(CC)S(=O)(=O)c1ccc2[nH]c(=O)cc(C(=O)NCC3CCCO3)c2c1` (stereo not shown), -10.3%.
With `O=C(Nc1ccccc1N1CCN(C(=O)c2ccc(Cl)cc2)CC1)c1cccc(F)c1`, the “hERG current change (%, negative = inhibition) at 10uM” value is listed as -78.9%.
With `Cc1nn(C(C)C(=O)NCCCN2CCCCCC2)c(=O)c2c1sc1ccccc12` (stereo not shown), the “hERG current change (%, negative = inhibition) at 10uM” value was -28.1%.
For `CCC(NC(=S)NCc1ccc(F)cc1)c1ccc(C)cc1` (stereo not shown) the value was 13.7%.
To `CCCCn1c(SCC(=O)Nc2cccc(OC)c2)nc2ccc(N3CCOCC3)cc2c1=O` belongs -9.77%; to `CC(=O)NC12CC3CC(C1)CC(C(=O)Nc1nc4ccc(S(C)(=O)=O)cc4s1)(C3)C2`, -1.14%; to `CC(Sc1nc2ccccc2c(=O)n1CC1CCCO1)C(=O)N(C)c1ccccc1` (stereo not shown), -41.6%.
For `Cc1ncc(CO)c2cc(C(N)=O)c(=Nc3ccccc3)oc12` the value was -27.7%.
Consider `O=C(O)C(=O)O.O=C(c1ccccc1)c1ccc(OCC(O)CNCc2ccc(F)cc2)cc1` (stereo not shown), for which the “hERG current change (%, negative = inhibition) at 10uM” value was -68.2%.
For the molecule `COc1ccc(N2CCN(C(=O)CCN3C(=O)C4C5C=CC(C5)C4C3=O)CC2)cc1` (stereo not shown), the “hERG current change (%, negative = inhibition) at 10uM” value is -0.214%.
With `CCOC(=O)C1CCCCN1C(=O)CCc1c(C)nc2cc(-c3ccccc3)nn2c1C` (stereo not shown), the “hERG current change (%, negative = inhibition) at 10uM” value was -64.4%.
To `COc1ccc(C(CC(=O)N2CCCC2)C(C)C)cc1` (stereo not shown) belongs -2.25%; to `Cc1ccc(S(=O)(=O)N2CCN(C)CC2)c(C)c1N(C)S(=O)(=O)c1ccc(Cl)cc1`, -68.7%.
To `CCOc1ccc(C2CC(c3cccc(OC)c3)Nc3nc(N)nn32)cc1` (stereo not shown) belongs -26%.
As for `CSCCC(NC(=O)c1ccc(Cl)cc1)C(=O)OCC(=O)N1CCCC1=O` (stereo not shown), the “hERG current change (%, negative = inhibition) at 10uM” value was found to be -2.69%.
